# From PubChem BioAssay
# HT1080 IDH1KD tx = kills HT-1080 cells with IDH1 knockdown; HT-1080 IDH1 knockdown viability, ATP luminescence, 48 h; Potency, µM (doses to about 46.1 µM), without a hit: top-dose activity, negative = toxicity, most hits filed as cytotoxic; 360,000 tested, 2% active; AID 686971;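 also: potency is read from the fitted curve at half-maximal effect; 0% = DMSO wells and -100% = cell-free medium wells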
#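 Cytotoxicity counter-line: IDH1KD HT-1080, 48 h, CellTiter-Glo. Curves classed by r2, magnitude and activity.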
# DT40 TDP1 CPT = DT40-hTDP1 cell growth loss with CPT; Potency, µM (doses to about 46.2 µM), for the others: at the highest dose activity change, negative = growth inhibition, actives largely listed as inhibitors; 420,000 tested, 12% active; chicken DT40 Tdp1-/-;hTDP1 cells + 20 nM CPT, ATP luminescence, 48 h; also: potency is read from the fitted curve at half-maximal effect; nearly all actives have a fitted effect of over 55% in size
#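 Chicken DT40 Tdp1-/- cells stably complemented with human TDP1 were seeded at 400 cells/well in medium containing 20 nM camptothecin, exposed to pin-transferred compounds, and grown at 37 °C for at least 48 hr. Viability was read as ATP luminescence.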
# IL-1B inflam inh = inflammasome signaling inhibition, IL-1 beta readout | 360,000 tested, 4.7% active | AID 743279 | activity change, % at 57.5 µM | THP-1 LPS/ATP IL-1B secretion, AlphaLISA, 16 h; hits give low values; in the data active = activity change below about -50%; inconclusive = mostly about -30% to -49%
#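 THP-1 cells pretreated 1 hr with compounds (up to 57.5 uM final), then stimulated with LPS (250 ng/mL final) plus ATP (1.25 mM final); secreted IL-1B measured by AlphaLISA after 16 hr, decreased signal indicating inhibition.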
# HT1080-NT tox = kills 2HG-producing HT-1080-NT fibrosarcoma cells; 360,000 tested, 1.6% active; Potency, µM (top dose mostly 46.1 µM), inactives show top-dose activity, negative = less viability, usual class: cytotoxic; HT-1080-NT fibrosarcoma viability, CellTiter-Glo ATP luminescence, 48 h;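 also: NT is the 2HG producing partner of a matched IDH1 knockdown line; potency is read from the fitted curve at half-maximal effect; 0% = DMSO-treated cells and -100% = media-only wells without cells; nearly all actives have a fitted effect of over 55% in size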
#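 Compounds were tested in concentration-response format on HT-1080-NT cells for 48 hours at 37 degrees C. Cell viability came from CellTiter-Glo luminescence; curves were classified by r2, response magnitude and activity.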
# TDP1 cell noCPT = qHTS for Inhibitors of human tyrosyl-DNA phosphodiesterase 1 (TDP1): qHTS in cells in absence of CPT | DT40 Tdp1-/- hTDP1 cells, no CPT, ATP luminescence, 48 h | Potency, µM (highest dose often 46.2 µM), inactives show top-dose activity change, negative = growth inhibition, hits mostly inhibitors | 420,000 tested, 15% active | AID 686978, 2013; also: potency is read from the fitted curve at half-maximal effect; nearly all actives have a fitted effect of over 55% in size
#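 Compound effects on proliferation are scored in DT40 Tdp1-/-;hTDP1 cells in the absence of CPT. ATP levels (CellTiter-Glo luminescence) are recorded after a ≥48 hr, 37 °C incubation.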
# Numbers without * were called inactive; u = inconclusive; x = not tested or not shown; [ ] = remark or other dose. A selection: hits, their analogues and other compounds. The true share with any hit is near 19%. Unless noted, calls follow the shape of the dose curve; as a rule, active = well fitted curve in the direction sought with a large enough effect; inconclusive = small, poorly fitted or top-dose-only effect, or another doubt; inactive = no such curve, though single readings can be large; an effect the other way counts as inactive or inconclusive. Unless noted, % is scaled to controls: 0 for no effect and ±100 for the full control effect.
SMILES,HT1080 IDH1KD tx,DT40 TDP1 CPT,IL-1B inflam inh,HT1080-NT tox,TDP1 cell noCPT
COc1cc2c(cc1OC)CN(C(C)C(=O)Nc1ccc(NC(C)=O)cc1)CC2 (configuration not stated),8.8%,-21.0%,-4.6,0.4%,-25.6%
CC(C)n1ncc2c(C(=O)NCc3cccnc3)cc(C3CC3)nc21,0.4%,-26.5%,u,10.8%,u
CCOC(=O)c1cc(-c2ccc(C)cc2)n(CCC(=O)NCCCOC)c1C,1.1%,-22.4%,-4.7,4.6%,-12.7%
COc1ccc(CCNC(=O)c2cc(S(=O)(=O)N3CCCCC3)ccc2Cl)cc1,-0.4%,25.9µM*,-1.9,0.2%,16.4µM*
Cc1ccc(C)c(NC(=S)N/N=C2\CCc3ccccc32)c1,u,u,77.6,-8.3%,20.6µM*
COc1ccc(CNC(=O)CN(c2ccccc2)S(=O)(=O)N(C)C)cc1,26.2%,-13.3%,-2.8,24.0%,-12.2%
Cc1ccc(CNC(=O)C2CCCCN2S(=O)(=O)c2ccc(F)cc2)cc1 (configuration not stated),x,13µM*,x,x,25.9µM*
CC1(c2ccccc2)NC(=O)N(CC(=O)Nc2ccccc2C(=O)NC2CC2)C1=O (configuration not stated),-23.3%,-17.9%,20.1,-2.8%,-4.0%
O=S(=O)(NCCc1csc2nc(-c3ccc(Cl)cc3)nn12)c1cccs1,x,18.4µM*,x,x,14.6µM*
CC(C)Oc1ccccc1OCCCOc1cccc2cccnc12,-29.9%,u,u,-4.5%,20.6µM*
COc1ccc(CN(C)CC(=O)Nc2ccccc2-c2ccccc2)c(OC)c1,u,u,-51.0*,-13.0%,18.4µM*
CCn1c(=O)cc(OCC(=O)O)c2ccccc21,8.4%,4.2%,22.4,9.8%,3.2%
Cc1ccccc1NC(=O)CC1SC(=O)N(c2ccccc2)C1=O (configuration not stated),-12.2%,6.51µM*,24.7,-1.6%,4.61µM*
COc1ccc(C(=O)NCC(c2ccc(N(C)C)cc2)N2CCc3ccccc32)cc1 (configuration not stated),x,7.31µM*,x,x,8.2µM*
COCCNC(=O)C1CCCN(Cc2ccccc2-c2ccccc2)CC1 (configuration not stated),20.9%,4.6%,22.0,u,-14.5%
CN(C)c1ccc(NC(=O)Nc2ccc3c(c2)c(=O)n(C)n3Cc2ccc(Cl)cc2)cc1,-20.5%,u,u,u,u
CCN(Cc1ccncc1)Cc1ccc2c(c1)CN(C(=O)c1ccc(C#CC(C)(C)O)o1)CCO2,x,3.9%[9.04 µM],x,x,u
Cc1nc(SCC(=O)Nc2sccc2C(N)=O)c2c(C)c(C)sc2n1,u,20.6µM*,18.8,u,u
CCOc1ccc(C(=O)CC(=O)C(=O)NCCc2ccc(OC)c(OC)c2)cc1,-7.3%,u,-10.9,-3.8%,u
O=C(Nc1ccon1)c1ccc(F)c(S(=O)(=O)N2CCCCC2)c1,-17.3%,-8.0%,12.1,-10.5%,u
COc1ccccc1C1CCN(Cc2c(C)[nH]c3ccccc23)CC1,-25.1%,4.61µM*,x,-29.0%,5.8µM*
O=C(c1cccc(F)c1)N1CCN(c2cc(N3CCCCC3)c(F)cc2[N+](=O)[O-])CC1,2.4%,18.4µM*,-74.4*,0.0%[9.24 µM],18.4µM*
O=C(c1ccc(N2CCCC2=O)cc1)N1CCCCCC1,-0.4%,-17.6%,-8.9,-3.3%,2.3%
COc1ccc(S(=O)(=O)c2cn(Cc3ccccc3)c3cc(N4CCCC4)c(F)cc3c2=O)cc1,x,u,x,x,5.17µM*
